Experimental data: PubChem BioAssay (NCI)
This is part of a sample that, as a whole, favours compounds with a hit. Of some 83,000 tested, about 20% had one in any assay.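 Treatment: one concentration, 48 hours, 96-well format. Scoring: percent growth, with anything below 10 considered active.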 Active and inactive are the calls of the source.

system: CCRF-CEM leukemia; assay: NCI-60 one-dose screen, 48 h (100 = growth as untreated, 0 = no growth, -100 = all killed); settings: 10 µM unless noted
Description: Growth inhibition of the CCRF-CEM human tumor cell line is measured as a screen for anti-cancer activity. Cells are grown in 96 well plates and exposed to the test compound for 48 hours. Compounds are tested at a single concentration, which is 10^-5 M for most compounds. The reported endpoint is percent growth (GI% or GIPRCNT), where numbers from 0 - 100% represent growth inhibition, and numbers from -100% - 0 represent cell death. For example, a value of 40 represents 60% growth inhibition. A value of 0 means no net growth occurred over the course of the experiment. A value of -40 indicates 40% of cells at the beginning of the experiment died by the end of the experiment. A value of -100 means all cells are dead at the end of the experiment.
NCI-60 Human Tumor Cell Lines Screen was performed using the standard one-dose NCI protocol, which is described in more detail at https://dtp.cancer.gov/discovery_development/nci-60/default.htm.
Compounds with GIPRCNT values below 10 were considered active. Activity score was based on GIPRCNT using the following formula: […]
Score is 0 for GIPRCNT values of 100 or above, 50 for GIPRCNT values of 0, and 100 for GIPRCNT values of -100.

**Q.** For C[C@H]1[C@H]2C3=CC[C@@H]4[C@@]5(C)C/C(=C/c6ccncc6)C(=O)C(C)(C)[C@@H]5CC[C@@]4(C)[C@]3(C)CC[C@@]2(C(=O)N2CCN(C)CC2)CC[C@@H]1C, which growth is on record?
**A.** 64.7% (inactive)

**Q.** For COc1ccc(/C=C(\C#N)n2nnc3cc(F)c(F)cc32)c(OC)c1OC, which growth is on record?
**A.** 23.4% (inactive)

**Q.** With CC(C)(C)CC(C)(C)Nc1c(-c2ccc(-c3ccccc3)cc2)nc2cnccn12 as the molecule, how does the growth read?
**A.** 72.9% (inactive)

**Q.** CCCCCCCCn1cc(C2=C(c3coc4ccc(OC)cc34)C(=O)NC2=O)c2ccccc21 was tested. Which growth did it give?
**A.** 99% (inactive)

**Q.** COc1cc2c(=O)n(CCCn3ccnc3)c3c4cc5c(cc4ccc3c2cc1OC)OCO5 was tested. Which growth did it give?
**A.** 3.73% (active)

**Q.** Which growth does the source give for NS(=O)(=O)c1cn(-c2ncnc3nc[nH]c23)ccc1=O here?
**A.** 94.1% (inactive)

**Q.** How did the growth turn out when COc1ccc(C2=NC(=O)NC2c2ccc(OC)cc2)cc1 (stereo not given) was run?
**A.** 68.3% (inactive)

**Q.** How did the growth turn out when CC(C)n1nc(C#Cc2cccc(O)c2)c2c(N)ncnc21 was run?
**A.** -21% (active)

**Q.** How did the growth turn out when COc1ccc(-c2nnc(-c3ccc4c(c3)nc(-c3ccccc3)n4C3CCCCC3)o2)cc1 was run?
**A.** 35.4% (inactive)

**Q.** For CC1(C)CC(=O)c2c(ccc(C(=O)C[C@H](N)CO)c2N)O1, which growth is on record?
**A.** 17.7% (inactive)

**Q.** For N#C/C(=C\c1ccc2c(c1)OCO2)n1nnc2ccccc21, which growth is on record?
**A.** 18.3% (inactive)

**Q.** How did the growth turn out when COc1cc(/C=C2\C=C(c3ccccc3)N(CCc3ccccc3)C2=O)cc(OC)c1OC was run?
**A.** 100% (inactive)

**Q.** Which growth does the source give for CN(C)S(=O)(=O)n1cnc([C@@H]2[C@@H]3C(=O)OC[C@@H]3C[C@]23N=CN(Cc2ccccc2)C3=O)c1 here?
**A.** 125% (inactive)

**Q.** With O=S(=O)(Nc1ccsc1-c1nc(-c2ccccc2)no1)c1cc(Cl)cc(Cl)c1 as the molecule, how does the growth read?
**A.** 101% (inactive)

**Q.** Which growth does the source give for CN1C(=O)CCC(N2C(=O)c3cccc(NCCOCCOCCNC(=O)c4cc5c(o4)C(=O)c4ccccc4C5=O)c3C2=O)C1=O (stereo not given) here?
**A.** 18.4% (inactive)

**Q.** With Cn1ccc(Cc2cnc(N)s2)n1 as the molecule, how does the growth read?
**A.** 100% (inactive)

**Q.** CCn1nc(C#Cc2c(C)ccc3c(Nc4ccc(Cl)cc4)nccc23)c2c(N)ncnc21 was tested. Which growth did it give?
**A.** 10.5% (inactive)

**Q.** With NC(=O)CC1(O)C=C(Br)C(=O)C(Br)=C1 as the molecule, how does the growth read?
**A.** -45% (active)

**Q.** How did the growth turn out when Cc1[nH]c(-c2nc3ccccc3[nH]2)c(C)c1C(=O)N1CCOCC1 was run?
**A.** 112% (inactive)

**Q.** For CCCCCCNC(=O)c1cc(NCc2cc(O)ccc2O)ccc1O, which growth is on record?
**A.** 5.38% (active)

**Q.** How did the growth turn out when Cc1cnc(Nc2ccc(OCCN3CCCC3)cc2)nc1NCc1ccco1 was run?
**A.** 72.7% (inactive)

**Q.** How did the growth turn out when COc1ccc(OC)c(/C=C2\COc3ccc(O)c(O)c3C2=O)c1 was run?
**A.** -0.701% (active)

**Q.** With COc1cc(-c2ncn(/C=C\c3nnco3)n2)cc(C(F)(F)F)c1 as the molecule, how does the growth read?
**A.** 13.6% (inactive)

**Q.** With NC(=S)c1csc(CCNC(=O)c2ccccc2)n1 as the molecule, how does the growth read?
**A.** 90.3% (inactive)

**Q.** For COc1ccc(/C=N/NC(=O)Cn2c(-c3ccc(S(C)(=O)=O)cc3)nc3cc(Cl)ccc32)cc1, which growth is on record?
**A.** 1.56% (active)

**Q.** With Nc1nc(Nc2ccc(Cl)cc2)nn1S(=O)(=O)c1ccc(-c2ccc(F)cc2)cc1 as the molecule, how does the growth read?
**A.** 95.1% (inactive)

**Q.** For C=C1C(=O)O[C@H]2[C@H]1CC/C(COC(=O)/C=C\C(=O)NCc1ccc(Cn3c(=O)sn(CCCI)c3=O)cc1)=C\CC[C@@]1(C)O[C@@H]21, which growth is on record?
**A.** -21.1% (active)

**Q.** CC(C)CCC[C@@H](C)[C@H]1CCC2C3=CCC4C(=O)C=CC(=O)C4C3CC[C@@]21C (stereo not given in full) was tested. Which growth did it give?
**A.** 17% (inactive)

**Q.** Which growth does the source give for Clc1ccc(-c2cn(-c3ccccc3)c(-c3ccccc3)n2)cc1 here?
**A.** -3.48% (active)

**Q.** With C#C[C@]1(O)CC[C@H]2[C@@H]3CC=C4c5sc(N=C(N)N)nc5CC[C@]4(C)[C@H]3CC[C@@]21C as the molecule, how does the growth read?
**A.** 4.5% (active)

**Q.** For C[C@@H](C[C@H](CCOCc1cccnc1)c1ccccc1)c1cc2ccccc2o1, which growth is on record?
**A.** 94.1% (inactive)

**Q.** With CCOC(=O)c1nnn(-c2ccccc2)c1C1=CN(C)CCC1 as the molecule, how does the growth read?
**A.** 109% (inactive)

**Q.** How did the growth turn out when CN1CCC(=C2c3ccccc3C=Cc3ccccc32)CC1 was run?
**A.** 53.1% (inactive)

**Q.** For Nc1c(-c2nc3ccccc3c(=O)[nH]2)nnn1-c1ccc(Cl)cc1, which growth is on record?
**A.** 90.2% (inactive)

**Q.** With CCN(CC)CCNc1ccc(C)c2sc3cc(C)ccc3c(=O)c12 as the molecule, how does the growth read?
**A.** 34% (inactive)

**Q.** CCOC(=O)c1c2c(c(C)n1C)-c1nn(Cc3ccc(OC)cc3)cc1CC2 was tested. Which growth did it give?
**A.** 82.9% (inactive)

**Q.** How did the growth turn out when O=C1Nc2ccc(Cl)cc2/C1=N/N=C/c1c[nH]c2ccccc12 was run?
**A.** 85.7% (inactive)

**Q.** CCc1cc(Cc2cc(CC)cc(C(C)(C)C)c2O)c(O)c(C(C)(C)C)c1 was tested. Which growth did it give?
**A.** 12.9% (inactive)

**Q.** How did the growth turn out when CCOC(=O)c1sc(-c2ccc(OS(=O)(=O)c3ccc(C(C)(C)C)cc3)c(C=O)c2)nc1C was run?
**A.** 29.9% (inactive)

**Q.** With CCC(C)NCc1ccccc1 (stereo not given) as the molecule, how does the growth read?
**A.** 83.4% (inactive)
